{"source": "the supplement of paper PMC10338343", "note": "± gives the standard deviation. Whole data set: some 6,200 sequences, median “pre-steady-state target cleavage rate” near 0.29, cut for the highest 2% near 2. The full list was thinned out, with the highest values kept by preference."}
{"system": "MIWI (PIWIL1) piRISC loaded with piRNA #1 (30 nt)", "assay": "pre-steady-state target cleavage rate (min^-1); MIWI and MILI are mouse PIWI proteins and EfPiwi is from a freshwater sponge; tags in brackets are library labels; higher = faster piRNA-guided slicing of the target", "settings": "guide: piRNA #1 5'p-UGAGGUAGUAGGUUGUAUAGUAUCCAGAGG; auxiliary factor: 500 nM mouse GTSF1", "how_it_was_run": "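Sequencing of uncleaved targets, normalised to depth and to weakly complementary targets, was the readout of this Cleave-'n-Seq assay. A transcribed, DNA-blocked target RNA library (0.1 nM) was mixed with 1 nM active affinity-purified piRISC carrying one synthetic guide, with or without 500 nM GTSF1 partner protein, in HEPES–potassium acetate buffer at 33 °C for 0–8 or 0–960 min. Three trials were pooled, k3 was capped at 0.0001 min^-1, and a burst-and-steady-state fit gave the pre-steady-state cleavage rate.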"}
{"sequence": "GGACUUGAUACUAUACAACCUACUACCUCA", "pre-steady-state target cleavage rate": "1.73 ± 0.12"}
{"sequence": "GCUCUGGAUACUAUAUAACCUACUACCUCA", "pre-steady-state target cleavage rate": "1.79 ± 0.1"}
{"sequence": "GGUCUGCAUACUAUUCAACCUACUACCUCA", "pre-steady-state target cleavage rate": "1.65 ± 0.12"}
{"sequence": "GGUCACCAUACUAUACAACCUACUACCUCA", "pre-steady-state target cleavage rate": "1.77 ± 0.11"}
{"sequence": "GGAGACCUAACUAAACAACCUACUAGCUCA", "pre-steady-state target cleavage rate": "0.0502 ± 0.019"}
{"sequence": "GGUCUGGUUACUAUACAACCUACUACCUCA", "pre-steady-state target cleavage rate": "1.87 ± 0.11"}
{"sequence": "GGAGACGAUACUAUUCAUCCUACUACCUCA", "pre-steady-state target cleavage rate": "1.09 ± 0.061"}
{"sequence": "GGUCAGGAUACUAUACAUCCUACUACCUCA", "pre-steady-state target cleavage rate": "1.54 ± 0.079"}
{"sequence": "GGAGACCAUACUAAACAACCUACUACCUGA", "pre-steady-state target cleavage rate": "0.604 ± 0.08"}
{"sequence": "GGACUGGAUACUAUCCAACCUACUACCUCA", "pre-steady-state target cleavage rate": "1.76 ± 0.11"}
{"sequence": "GGAGACGAUACUAUACAACCUACUACCUCG [g2:g24:cont:t1G]", "pre-steady-state target cleavage rate": "1.1 ± 0.063"}
{"sequence": "CCUCUGGAAACUAUACAACCUACUACCACA", "pre-steady-state target cleavage rate": "2.19 ± 0.26"}
{"sequence": "CCUCUGGAUACUAUACAACCUACUACCUACA", "pre-steady-state target cleavage rate": "1.79 ± 0.096"}
{"sequence": "CCUCUGGAUACUAUACAACCUACUACCUCG [g2:g30:cont:t1G]", "pre-steady-state target cleavage rate": "1.32 ± 0.094"}
{"sequence": "GGAGAGGAUACUAUACACCCUACUACCUCA", "pre-steady-state target cleavage rate": "1.4 ± 0.068"}
{"sequence": "CCUCCUGGAUACUAUACAACCUACUACCUCA", "pre-steady-state target cleavage rate": "2.25 ± 0.13"}
{"sequence": "GGAGUGGUUACUAUAGAACCUACUACCUCA", "pre-steady-state target cleavage rate": "1.24 ± 0.08"}
{"sequence": "GGAGUGGUUACUAUACAACGUACUACCUCA", "pre-steady-state target cleavage rate": "0.386 ± 0.027"}
{"sequence": "CCUCUGGAUACUAUACAACCUACUACCUUCA", "pre-steady-state target cleavage rate": "1.88 ± 0.12"}
{"sequence": "GCUCUGGAUAGUAUACAACCUACUACCUGA", "pre-steady-state target cleavage rate": "0.324 ± 0.045"}
{"sequence": "GGUCUGGAUACUAUACAACCUACUACUUCA", "pre-steady-state target cleavage rate": "1.32 ± 0.095"}
{"sequence": "GCUCUCGAUAGUAUACAACCUACUACCUCA", "pre-steady-state target cleavage rate": "1.95 ± 0.13"}
{"sequence": "GGUCUGGAUAAUAUACAACCUACUACCUCA", "pre-steady-state target cleavage rate": "1.88 ± 0.12"}
{"sequence": "UCUCUGGAUACUAUACAACCUACUACCUCA", "pre-steady-state target cleavage rate": "2.04 ± 0.1"}
{"sequence": "GGAGACCAUAACUAUACAACCUACUACCUCA", "pre-steady-state target cleavage rate": "1.24 ± 0.089"}
{"sequence": "CCUCUGGAUACUAAACAACCUACUACGUCA", "pre-steady-state target cleavage rate": "1.49 ± 0.087"}
{"sequence": "GCUCAGGUUACUAUACAACCUACUACCUCA", "pre-steady-state target cleavage rate": "2.01 ± 0.12"}
{"sequence": "GCUCUGGGAUACUAUACAACCUACUACCUCA", "pre-steady-state target cleavage rate": "1.89 ± 0.096"}
{"sequence": "CCUCUGCAUACAAUACAACCUACUACCUCA", "pre-steady-state target cleavage rate": "2.02 ± 0.12"}
{"sequence": "GGACUGGAUAGUAUACAACCUUCUACCUCA", "pre-steady-state target cleavage rate": "0.575 ± 0.045"}
{"sequence": "GGAGUGGAUACUAUACAACCUACUCACCUCA", "pre-steady-state target cleavage rate": "0.793 ± 0.088"}
{"sequence": "GGAGAGGAUACUAUACAACCUUCUAGCUCA", "pre-steady-state target cleavage rate": "0.0222 ± 0.0082"}
{"sequence": "GGACUGGAUACUUAUCAACCUACUACCUCA", "pre-steady-state target cleavage rate": "0.719 ± 0.1"}
{"sequence": "GCUCUGGCUACUAUACAACCUACUACCUCA", "pre-steady-state target cleavage rate": "1.93 ± 0.099"}
{"sequence": "CCUUUGGAUACUAUACAACCUACUACCUCA", "pre-steady-state target cleavage rate": "2.3 ± 0.12"}
{"sequence": "CCUCAGGAUACUAAACAACCUACUACCUCA", "pre-steady-state target cleavage rate": "2.07 ± 0.12"}
{"sequence": "GGAGUGGAUUCAAUACAACCUACUACCUCA", "pre-steady-state target cleavage rate": "1.02 ± 0.071"}
{"sequence": "GGUCUGGAUACUAUAUAACCUACUACCUCA", "pre-steady-state target cleavage rate": "1.86 ± 0.1"}
{"sequence": "GCUCUGGAUACUAUACAACCUAUUACCUCA", "pre-steady-state target cleavage rate": "1.88 ± 0.13"}
{"sequence": "GGAGACCAUACUAUACAACCUACUACCUUCA", "pre-steady-state target cleavage rate": "1.59 ± 0.1"}
{"sequence": "GGAGACCUAUCUAUACAACCUACUAGCUCA", "pre-steady-state target cleavage rate": "0.517 ± 0.046"}
{"sequence": "GGUCUGGAUACUAUUCAACCUACUACCACA", "pre-steady-state target cleavage rate": "0.506 ± 0.045"}
{"sequence": "CCUACUGGAUACUAUACAACCUACUACCUCA", "pre-steady-state target cleavage rate": "2.04 ± 0.11"}
{"sequence": "CCUCUGCUUACUAUACAACCUACUACCUCA", "pre-steady-state target cleavage rate": "2.19 ± 0.15"}
{"sequence": "GGUCUGGAUACUAUACAACCUUACUACCUCA", "pre-steady-state target cleavage rate": "0.00317 ± 0.0022"}
{"sequence": "GGAGUGGAUACUAUACUACCUACAACCUCA", "pre-steady-state target cleavage rate": "0.428 ± 0.052"}
{"sequence": "GGAGAGGAUACUAUACAACCUACUACCUUA", "pre-steady-state target cleavage rate": "1.28 ± 0.066"}
{"sequence": "GCACUGGAUACAAUACAACCUACUACCUCA", "pre-steady-state target cleavage rate": "1.8 ± 0.1"}
{"sequence": "GCGCUGGAUACUAUACAACCUACUACCUCA", "pre-steady-state target cleavage rate": "1.85 ± 0.1"}
